Out of some 5,500 compounds screened, about 2,000 (36%) were called active. Another 18% or so got no clear call; they are omitted. Cut-off read from the data, not from the text of the source: active = normalized growth mostly below about 0.91 (no sharp cut-off); inconclusive = no clear call, values can overlap the other calls; inactive = mostly above about 0.92. Some of the results follow.
Assay: chemical genetic growth profiling, strain panel (AID 1159580);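 note: tested at 20 µM; growth read once vehicle control cultures reached saturation at 30 °C; 1 = growth at the plate median or of vehicle wells; lower values mean less growth of the strain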
Conditions: growth OD

Measured: normalized growth

C[C@H]1[C@H](C)CC[C@]2(C(=O)O)CC[C@]3(C)C(=CCC4[C@@]5(C)C[C@@H](O)[C@H](O)[C@@](C)(CO)C5[C@H](O)C[C@]43C)[C@H]12 (stereo partly drawn)
inactive: S. cerevisiae deletion strains, locus YJR066W, strain TOR1, active compounds read low 0.909 | S. cerevisiae deletion strains, locus YKL160W, strain elf1, active compounds read low 0.958 | S. cerevisiae deletion strains, locus YKR026C, strain gcn3, active compounds read low 0.962 | S. cerevisiae deletion strains, locus YKR091W, strain srl3, active compounds read low 0.965 | S. cerevisiae deletion strains, locus YLL001W, strain dnm1, active compounds read low 0.964 | S. cerevisiae deletion strains, locus YLL026W, active compounds read low 0.97 | S. cerevisiae deletion strains, locus YLL041C, strain sdh2, active compounds read low 0.966 | S. cerevisiae deletion strains, locus YLR027C, strain aat2, active compounds read low 0.96 | S. cerevisiae deletion strains, locus YLR039C, strain RIC1, active compounds read low 0.799 | S. cerevisiae deletion strains, locus YLR058C, strain SHM2, active compounds read low 0.993 | S. cerevisiae deletion strains, locus YLR102C, strain apc9, active compounds read low 0.976 | S. cerevisiae deletion strains, locus YLR221C, strain rsa3, active compounds read low 0.922 | S. cerevisiae deletion strains, locus YLR258W, strain gsy2, active compounds read low 0.968 | S. cerevisiae deletion strains, locus YLR262C, strain YPT6 (second series), active compounds read low 0.919 | S. cerevisiae deletion strains, locus YLR262C, strain YPT6, active compounds read low 0.872 | S. cerevisiae deletion strains, locus YLR268W, strain sec22, active compounds read low 0.932 | S. cerevisiae deletion strains, locus YLR320W, strain mms22, active compounds read low 0.928 | S. cerevisiae deletion strains, locus YLR330W, strain CHS5, active compounds read low 0.958 | S. cerevisiae deletion strains, locus YLR342W, strain FKS1 (second series), active compounds read low 0.915 | S. cerevisiae deletion strains, locus YLR342W, strain FKS1, active compounds read low 0.982 | S. cerevisiae deletion strains, locus YLR357W, strain rsc2, active compounds read low 0.921 | S. cerevisiae deletion strains, locus YLR370C, strain arc18, active compounds read low 0.967 | S. cerevisiae deletion strains, locus YLR371W, strain rom2, active compounds read low 0.921 | S. cerevisiae deletion strains, locus YLR384C, strain iki3, active compounds read low 0.964 | S. cerevisiae deletion strains, locus YLR418C, strain cdc73, active compounds read low 0.901 | S. cerevisiae deletion strains, locus YML016C, strain PPZ1, active compounds read low 0.99 | S. cerevisiae deletion strains, locus YML032C, strain rad52, active compounds read low 0.959 | S. cerevisiae deletion strains, locus YML120C, strain ndi1, active compounds read low 0.951 | S. cerevisiae deletion strains, locus YML124C, strain tub3, active compounds read low 0.963 | S. cerevisiae deletion strains, locus YMR058W, strain fet3, active compounds read low 0.972 | S. cerevisiae deletion strains, locus YMR078C, strain ctf18, active compounds read low 0.979 | S. cerevisiae deletion strains, locus YMR125W, strain sto1, active compounds read low 0.966 | S. cerevisiae deletion strains, locus YMR129W, active compounds read low 0.962 | S. cerevisiae deletion strains, locus YMR205C, strain PFK2, active compounds read low 0.909 | S. cerevisiae deletion strains, locus YMR223W, strain ubp8, active compounds read low 0.905 | S. cerevisiae deletion strains, locus YMR231W, strain pep5, active compounds read low 0.978 | S. cerevisiae deletion strains, locus YMR307W, strain GAS1, active compounds read low 0.6 | S. cerevisiae deletion strains, locus YNL067W, strain RPL9B, active compounds read low 0.942 | S. cerevisiae deletion strains, locus YNL071W, strain lat1, active compounds read low 0.973 | S. cerevisiae deletion strains, locus YNL183C, strain NPR1, active compounds read low 0.905 | S. cerevisiae deletion strains, locus YNL209W, strain ssb2, active compounds read low 0.961 | S. cerevisiae deletion strains, locus YNL233W, strain BNI4, active compounds read low 0.927 | S. cerevisiae deletion strains, locus YNL248C, strain rpa49, active compounds read low 0.964 | S. cerevisiae deletion strains, locus YNL250W, strain rad50, active compounds read low 0.98 | S. cerevisiae deletion strains, locus YNL307C, strain MCK1, active compounds read low 0.994 | S. cerevisiae deletion strains, locus YNL322C, strain KRE1 (second series), active compounds read low 0.98 | S. cerevisiae deletion strains, locus YNL322C, strain KRE1, active compounds read low 0.984 | S. cerevisiae deletion strains, locus YNR049C, strain mso1, active compounds read low 0.987 | S. cerevisiae deletion strains, locus YOL006C, strain TOP1, active compounds read low 0.915 | S. cerevisiae deletion strains, locus YOL012C, strain htz1 0.605 | S. cerevisiae deletion strains, locus YOL147C, strain pex11, active compounds read low 0.985 | S. cerevisiae deletion strains, locus YOR001W, strain rrp6, active compounds read low 0.907 | S. cerevisiae deletion strains, locus YOR061W, strain CKA2, active compounds read low 0.994 | S. cerevisiae deletion strains, locus YOR069W, strain VPS5, active compounds read low 0.998 | S. cerevisiae deletion strains, locus YOR070C, strain gyp1, active compounds read low 0.966 | S. cerevisiae deletion strains, locus YOR080W, strain dia2, active compounds read low 0.967 | S. cerevisiae deletion strains, locus YOR083W, strain WHI5, active compounds read low 0.954 | S. cerevisiae deletion strains, locus YOR106W, strain vam3, active compounds read low 0.972 | S. cerevisiae deletion strains, locus YOR136W, strain idh2, active compounds read low 0.931 | S. cerevisiae deletion strains, locus YOR144C, strain elg1, active compounds read low 0.958 | S. cerevisiae deletion strains, locus YOR184W, strain ser1, active compounds read low 0.946 | S. cerevisiae deletion strains, locus YOR231W, strain MKK1, active compounds read low 0.982 | S. cerevisiae deletion strains, locus YOR265W, strain rbl2, active compounds read low 0.98 | S. cerevisiae deletion strains, locus YOR270C, strain vph1, active compounds read low 0.851 | S. cerevisiae deletion strains, locus YOR290C, strain snf2, active compounds read low 0.971 | S. cerevisiae deletion strains, locus YOR316C, strain cot1, active compounds read low 0.962 | S. cerevisiae deletion strains, locus YPL051W, strain arl3, active compounds read low 0.959 | S. cerevisiae deletion strains, locus YPL055C, strain LGE1, active compounds read low 0.938 | S. cerevisiae deletion strains, locus YPL078C, strain atp4, active compounds read low 0.984 | S. cerevisiae deletion strains, locus YPL106C, strain sse1, active compounds read low 0.895 | S. cerevisiae deletion strains, locus YPL240C, strain hsp82, active compounds read low 0.953 | S. cerevisiae deletion strains, locus YPL241C, strain CIN2, active compounds read low 1 | S. cerevisiae deletion strains, locus YPL256C, strain CLN2, active compounds read low 0.958 | S. cerevisiae deletion strains, locus YPR119W, strain clb2, active compounds read low 0.978 | S. cerevisiae deletion strains, locus YPR141C, strain kar3, active compounds read low 0.974 | S. cerevisiae deletion strains, locus YPR163C, strain tif3, active compounds read low 0.969 | S. cerevisiae deletion strains, locus YPR167C, strain met16, active compounds read low 0.974 | S. cerevisiae deletion strains, strain wtn01, active compounds read low 0.94 | S. cerevisiae strains, strain wild type, active compounds read low 0.961
active: S. cerevisiae deletion strains, locus YKL009W, strain mrt4, active compounds read low 1.55 [resistant] | S. cerevisiae deletion strains, locus YKL068W, active compounds read low 1.23 [resistant] | S. cerevisiae deletion strains, locus YKL085W, strain MDH1 (second series), active compounds read low 1.3 [resistant] | S. cerevisiae deletion strains, locus YKL085W, strain MDH1, active compounds read low 1.3 [resistant] | S. cerevisiae deletion strains, locus YKR001C, strain vps1, active compounds read low 0.855 | S. cerevisiae deletion strains, locus YLR113W, strain HOG1, active compounds read low 0.673 | S. cerevisiae deletion strains, locus YNL271C, strain bni1, active compounds read low 0.907 | S. cerevisiae deletion strains, locus YNL298W, strain CLA4, active compounds read low 0.869 | S. cerevisiae deletion strains, locus YNR052C, strain pop2, active compounds read low 0.914

Source: PubChem BioAssay AID1159580 (chemical genetic matrix, 2015)
